About 79,000 compounds went through this panel and 15% of them were active in at least one assay; those are over-represented in the sample as a whole. Calls of active or inactive are those of the source. Cut-off read from the data, not from the text of the source: active = growth inhibition above about 70%; inactive = the rest.
How the values were obtained:
[1] = NCI Yeast Anticancer Drug Screen. Data for the rad50 strain (AID 155);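 note: 0% = growth of vehicle-only cultures of the same strain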; settings: S. cerevisiae rad50 strain growth inhibition; at 50.0 µM; active compounds read high
Summary of the method: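 Readout: growth inhibition relative to vehicle-treated cultures. Compound exposure was carried out in a genetically defined yeast strain deficient in DNA damage repair.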

[2] = NCI Yeast Anticancer Drug Screen. Data for the mec2-1 strain (AID 157); settings: S. cerevisiae mec2-1 strain, at 50.0 µM, active compounds read high
Summary of the method: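 Cells of the genetically defined mec2-1 yeast strain are incubated with test compound. Inhibition of growth is calculated against vehicle-treated controls.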

[3] = NCI Yeast Anticancer Drug Screen. Data for the sgs1 mgt1 strain (AID 161);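 note: 0% = growth of cultures given vehicle only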; settings: S. cerevisiae sgs1 mgt1 strain, at 50.0 µM, active compounds read high
Summary of the method: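 Read-out: growth inhibition vs vehicle controls. Cells: mutant yeast strain deficient in DNA damage repair.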

[4] = NCI Yeast Anticancer Drug Screen. Data for the cln2 rad14 strain (AID 165);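 note: 0% = growth equal to vehicle treated cultures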; settings: S. cerevisiae cln2 rad14 strain, at 50.0 µM, active compounds read high
Summary of the method: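 The screen exposed genetically defined yeast (cln2 rad14) to test compounds and scored growth inhibition relative to vehicle-treated controls.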

[5] = NCI Yeast Anticancer Drug Screen. Data for the bub3 strain (AID 167); settings: S. cerevisiae bub3 mutant strain, at 50.0 µM, active compounds read high
Summary of the method: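 Readout: yeast growth inhibition, expressed relative to vehicle-only wells. The test organism is a mutant strain from a panel with lesions in DNA repair or checkpoint genes.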

[6] = NCI Yeast Anticancer Drug Screen. Data for the mlh1 rad18 strain (AID 175); settings: S. cerevisiae mlh1 rad18 strain growth inhibition; at 50.0 µM; active compounds read high
Summary of the method: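 Compound-treated yeast growth, normalised to vehicle controls. Strain bears defined DNA repair mutations.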

SMILES	growth inhibition [1]	growth inhibition [2]	growth inhibition [3]	growth inhibition [4]	growth inhibition [5]	growth inhibition [6]
Clc1ccccc1OCc1cnc[nH]1	-4.05% (inactive)	-23.7% (inactive)	-14.9% (inactive)	6.2% (inactive)	-9.85% (inactive)	-8.7% (inactive)
CC(C)CCOC(=O)c1ccccc1Cl	17.7% (inactive)	18.5% (inactive)	11.1% (inactive)	12.4% (inactive)	0.15% (inactive)	-14.6% (inactive)
Cc1[nH]c(=O)[nH]c(=O)c1/C=C/C(=O)NC(CO)CS(=O)CS(C)=O (configuration not stated)	3.85% (inactive)	-11.2% (inactive)	9.75% (inactive)	13.1% (inactive)	5.6% (inactive)	-10.4% (inactive)
CC1=C(C)C(=O)C=CC1=O	19.9% (inactive)	6.3% (inactive)	5.3% (inactive)	-1% (inactive)	3.95% (inactive)	12% (inactive)
NCc1ccc(C(=O)O)cc1	-30.2% (inactive)	-8.9% (inactive)	-28% (inactive)	-68.7% (inactive)	-13% (inactive)	-14.6% (inactive)
O=C(CCl)OC1CCCCC1C1CCCCC1 (configuration not stated)	22.7% (inactive)	12.8% (inactive)	39.3% (inactive)	-1.5% (inactive)	32% (inactive)	39.6% (inactive)
CC(=O)/C(C=Nc1c(C)n(C)n(-c2ccccc2)c1=O)=C(/C)O	24.6% (inactive)	29% (inactive)	28.1% (inactive)	9.65% (inactive)	24.9% (inactive)	28.5% (inactive)
O=S(=O)(C(=C(c1ccccc1)c1ccccc1)c1ccccc1)c1ccccc1	42.1% (inactive)	99.5% (active)	19.9% (inactive)	17.8% (inactive)	6.35% (inactive)	68% (inactive)
COc1ccc(CC#N)cc1OC	6.5% (inactive)	-8.3% (inactive)	-5.6% (inactive)	-54.8% (inactive)	-31.4% (inactive)	-5.2% (inactive)
CC(C)(C)CC(C)(C)Nc1ccc(C(N)=O)cc1	-2.35% (inactive)	15.2% (inactive)	-20.9% (inactive)	-8.2% (inactive)	7.7% (inactive)	9.6% (inactive)
NCCCCC(N)C(=O)NC1C(CO)OC(n2cnc3c(N)ncnc32)C1O (configuration not stated)	31.9% (inactive)	13.2% (inactive)	7.55% (inactive)	14.3% (inactive)	5.75% (inactive)	30.1% (inactive)
OCCCNCc1ccncc1	22.8% (inactive)	-15.8% (inactive)	-14.6% (inactive)	33.5% (inactive)	-16.2% (inactive)	-3.55% (inactive)
COc1cccc(NC(=S)NC(=O)c2ccccc2)c1	82% (active)	60.8% (inactive)	96.2% (active)	37% (inactive)	95.6% (active)	45.7% (inactive)
CCC(=O)N1C(=O)OCC1C(C)C (configuration not stated)	-2.8% (inactive)	-21.4% (inactive)	-22.3% (inactive)	13.1% (inactive)	-9.35% (inactive)	14.8% (inactive)
CC1CNC(C)(C)O1 (configuration not stated)	36.5% (inactive)	10.9% (inactive)	18.9% (inactive)	23.6% (inactive)	11.6% (inactive)	29.4% (inactive)
O=C(O)CNC(=O)CNC(=O)c1ccc2ccccc2n1	2.7% (inactive)	-4.05% (inactive)	11.1% (inactive)	10.7% (inactive)	-14.3% (inactive)	15.9% (inactive)
Cc1nc2cccc([N+](=O)[O-])c2n1CCCN(C)C	1.7% (inactive)	6.5% (inactive)	11.9% (inactive)	-8.9% (inactive)	18.3% (inactive)	10.1% (inactive)
COC(=O)c1cc(NS(=O)(=O)c2ccc(N)cc2)cc(C(=O)OC)c1	-12.6% (inactive)	-24.2% (inactive)	-7.5% (inactive)	4.7% (inactive)	-14.8% (inactive)	-24.6% (inactive)
COC(=O)C1=CO[C@@H](C)[C@@H]2CN3CCc4c([nH]c5ccc(OC)cc45)[C@@H]3C[C@H]12	8.9% (inactive)	-19.9% (inactive)	-24.9% (inactive)	-18.6% (inactive)	-2.9% (inactive)	-16.4% (inactive)

SMILES	growth inhibition [1]	growth inhibition [2]	growth inhibition [3]	growth inhibition [4]	growth inhibition [5]	growth inhibition [6]
CCN(CC)C(=O)CS(=O)(=O)c1ccc(N)cc1	3.55% (inactive)	-8.5% (inactive)	2% (inactive)	23.9% (inactive)	7.35% (inactive)	14.7% (inactive)
O=C(O)c1c[nH]c(=O)[nH]c1=O.[Cu+2]	-23.9% (inactive)	-13% (inactive)	-12.4% (inactive)	-44.5% (inactive)	-40.8% (inactive)	-21.2% (inactive)
FC(F)(F)C(F)(F)C(F)(F)c1n[nH]c(C(F)(F)C(F)(F)C(F)(F)F)n1	12.8% (inactive)	15.1% (inactive)	33.4% (inactive)	2.95% (inactive)	18.5% (inactive)	-0.1% (inactive)
CCN(CC)c1nc2c(c(=O)n(C)c(=O)n2C)n1CCCNCC(O)c1ccc(O)c(O)c1 (configuration not stated)	-15.7% (inactive)	-16.4% (inactive)	-30.9% (inactive)	-47.1% (inactive)	-1.85% (inactive)	-31.5% (inactive)
C#CC1(c2ccccc2)OCCO1	21.9% (inactive)	17.4% (inactive)	16.3% (inactive)	4.55% (inactive)	-13.2% (inactive)	27.4% (inactive)
Cc1onc(-c2ccccc2)c1NC(=O)OCc1ccc(-c2cc(C(F)(F)F)cc(C(F)(F)F)c2)o1	-0.4% (inactive)	-14.9% (inactive)	-2.65% (inactive)	9.7% (inactive)	4.4% (inactive)	11.8% (inactive)
c1ccc2c(c1)[nH]c1c2ncc2[nH]c3ccccc3c21	-2.7% (inactive)	2.85% (inactive)	-7.35% (inactive)	-60.2% (inactive)	-1.8% (inactive)	7.25% (inactive)
COc1ccc(C23OCN(c4ccccc4)C2(c2ccc(OC)cc2)c2ccccc2N3C)cc1 (configuration not stated)	4.15% (inactive)	-6.85% (inactive)	-25.4% (inactive)	-0.25% (inactive)	-2.25% (inactive)	11.3% (inactive)
CCCCc1nc2c([nH]1)c(=O)n(C)c(=O)n2C	8.1% (inactive)	-10.9% (inactive)	5.2% (inactive)	4.85% (inactive)	-36.5% (inactive)	4.25% (inactive)
Clc1nc2ccccc2s1	-32.4% (inactive)	-5.2% (inactive)	-24.8% (inactive)	-38% (inactive)	-21.1% (inactive)	3.2% (inactive)
Cn1nc(-c2ccccc2)c(-c2cc(-c3ccccc3)n[nH]2)c(N)c1=O	18.9% (inactive)	12.4% (inactive)	20.8% (inactive)	7.9% (inactive)	19.7% (inactive)	22.9% (inactive)
Cc1ccc(NC(=O)CCC(=O)C(C)C(=O)c2ccccc2)cc1C (configuration not stated)	-72.1% (inactive)	-7.6% (inactive)	-14.3% (inactive)	-55.7% (inactive)	-12.8% (inactive)	-9.4% (inactive)
CC1C(c2ccccc2)NC(c2ccccc2)C(C)C1(O)c1ccccc1 (configuration not stated)	10.3% (inactive)	5.3% (inactive)	11.6% (inactive)	-23.1% (inactive)	11.1% (inactive)	16.4% (inactive)
COc1ccc(C2C3=C(CCCC3=O)N(c3ccccc3)C3=C2C(=O)CCC3)cc1	-67% (inactive)	-18.4% (inactive)	3.3% (inactive)	19.9% (inactive)	7.4% (inactive)	-27.5% (inactive)
CCC(SC)C(=O)c1ccccc1 (configuration not stated)	-7.55% (inactive)	-11.6% (inactive)	0.5% (inactive)	-12.4% (inactive)	-33.8% (inactive)	-12.8% (inactive)
Cc1cc(Cl)c(Cl)cc1NC(=O)c1ccc(Cl)c(Cl)c1	5.15% (inactive)	23.4% (inactive)	9.9% (inactive)	-3.25% (inactive)	45.1% (inactive)	5.2% (inactive)
Cc1cccc(N=Nc2c(C)nc(N)nc2C)c1C	4.35% (inactive)	6.55% (inactive)	2.1% (inactive)	-37.6% (inactive)	-13.6% (inactive)	6.75% (inactive)
O=C1CN(Cc2ccc(Cl)cc2)CC(=O)N2CCCN12	20.8% (inactive)	8% (inactive)	19.7% (inactive)	18.2% (inactive)	10.8% (inactive)	16.4% (inactive)
